PubChem BioAssay (NCATS)
Results filed as inconclusive are left out. Entries that show only a call come without a potency. Activity calls are given as the source filed them. Calls come from the whole dose curve; as a rule, active = well fitted cell-killing curve with a large enough effect; inconclusive = small, poorly fitted or top-dose-only effect, or effect the other way; inactive = flat fitted curve, though single readings scatter.

These compounds were tested on Es-2 (assay: Primary qHTS to identify gynecologic anti-cancer compounds using libraries of approved drugs and bioactive compounds (AID 1345084; note: nearly all actives have a fitted effect of over 55% in size)). Conditions: Gynecologic cancer cell panel viability, ATPlite luminescence, 48 h; series mostly up to 57.5 µM.
Outline: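 Cytotoxicity screen measuring ATP content by luciferase luminescence. Each compound is applied at five concentrations for 48 h at 37 C with 5% CO2.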

SMILES | Potency | activity change, negative = cytotoxicity
COC(=O)C1=COC(OC2OC(CO)C(O)C(O)C2O)C2C(COC(=O)/C=C/c3ccc(O)c(O)c3)C(O)C(O)C12 (stereo unspecified) | inactive | –
O=C(OC[C@H]1O[C@H](O[C@]2(CO)O[C@H](CO)[C@@H](O)[C@@H]2O)[C@H](O)[C@@H](O)[C@@H]1O)c1ccc(O)cc1 | inactive | –
C=CC(C)(O)C1CC2C3(C)CCCC(C)(C)C3C(O)C(O)C2(C)O1 (stereo unspecified) | inactive | –
CC1CC(=O)[C@]2(O)C(C(=O)OCCc3ccc(O)c(O)c3)=CO[C@@H](O[C@@H]3O[C@H](CO)[C@@H](O)[C@H](O)[C@H]3O)[C@H]12 (stereo partly specified) | inactive | –
COc1cc(O)cc2c1C(=O)OC(C)CCCCCCC2 (stereo unspecified) | inactive | –
C=C(C)[C@H]1CC[C@]2(C(=O)O)CC[C@]3(C)C(CCC4[C@@]5(C)CCC(=O)C(C)(C)C5CC[C@]43C)C12 (stereo partly specified) | inactive | –
OCC1OC(Oc2cc(O)cc(/C=C/c3ccc(OC4OC(CO)C(O)C(O)C4O)cc3O)c2)C(O)C(O)C1O (stereo unspecified) | inactive | –
CC(C)[C@](O)(c1ccc2cc(OC(F)F)c(OC(F)F)cc2c1)c1cn[nH]n1 | inactive | –
C/C=C1/[C@H](O[C@@H]2O[C@H](CO)[C@@H](O)[C@H](O)[C@H]2O)OC=C(C(=O)OC)[C@H]1CC(=O)OCCc1ccc(OC(=O)C[C@@H]2C(C(=O)OC)=CO[C@@H](O[C@@H]3O[C@H](CO)[C@@H](O)[C@H](O)[C@H]3O)/C2=C/C)cc1 | – | 6.86% [at 11.6 µM] (inactive)
C/C(=C/CO)CC[C@H]1[C@]2(C)C[C@H](O)CC(C)(C)[C@H]2CC[C@]1(C)O | inactive | –
C[C@@H]1O[C@@H](O[C@@H]2\C=C/C=C\C=C/C=C\C[C@H](C)OC(=O)/C=C\[C@H]3O[C@@H]3C[C@H](O)C[C@]3(O)C[C@@H](O)[C@@H](C(=O)O)[C@H](C2)O3)[C@H](O)[C@H](N)[C@@H]1O | inactive | –
